Most compounds without a hit are left out; they make up all but 2% or so of the library.
GC-B act – GC-B (human) receptor activation. P20594. HEK293-GC-B cells, CNP EC30, cGMP TR-FRET; 0% at EC30 CNP, 100% saturating CNP. activation, % at 10 µM. hit rate 0.11% among 370,000;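 active = activation at 10 µM reaching about 35% in either raw or pattern-adjusted values, limit read from the data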
Neddylation inh – inhibitors of human cullin neddylation; AID 651699; P61081+Q13564; TR-FRET cullin neddylation, biochemical; inhibition, % at 25 µM; hit rate 0.58% among 360,000; in the data active = inhibition above about 36%
APOBEC3A inh – blocks human APOBEC3A ssDNA deamination. P31941. recombinant A3A, FAM/TAMRA ssDNA deamination fluorescence. inhibition, % at 20 µM. hit rate 0.41% among 330,000. AID 493011;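 active = at least 40% inhibition at 20 µM here, with at most 30% in a related deaminase screen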;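 note: plate controls were A3A with DMSO for no effect and wells lacking A3A enzyme for full effect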
Target sequence (P31941 whole entry, looked up): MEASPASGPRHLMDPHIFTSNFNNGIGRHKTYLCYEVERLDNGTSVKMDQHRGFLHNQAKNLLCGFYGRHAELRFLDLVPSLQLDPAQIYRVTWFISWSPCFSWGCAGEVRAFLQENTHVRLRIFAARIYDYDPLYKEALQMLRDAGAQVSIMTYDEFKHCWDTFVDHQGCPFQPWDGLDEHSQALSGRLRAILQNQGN
APOBEC3G inh – APOBEC3G (human) deaminase inhibition; Q9HC16; recombinant A3G, ssDNA deamination FAM/TAMRA fluorescence; inhibition, % at 20 µM; hit rate 0.28% among 330,000; AID 493012;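 active = inhibition of at least 40% at 20 µM, with no more than 30% in the related APOBEC3A deaminase screen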;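 note: plate controls were DMSO wells with A3G for no effect and wells lacking A3G enzyme for full effect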
PfGluPho inh – PfG6PD (Plasmodium falciparum) enzyme inhibition | PfGluPho enzyme, NADPH resazurin-diaphorase fluorescence | inhibition, % at 20 µM | hit rate 0.78% among 350,000 | AID 504690;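 active = inhibition reaching at least a set limit at 20 µM in the primary screen, cut at about 59% in these data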;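 note: 0% = DMSO wells with substrate and 100% = DMSO wells lacking glucose-6-phosphate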
GC-A act – GC-A (human) enzyme activation; activation, % at 10 µM; HEK293 GC-A cells, cGMP TR-FRET, EC30 ANP; 0% at EC30 ANP, 100% saturating ANP; P16066; hit rate 0.14% among 370,000; in the data active = activation above about 40%
PfG6PD confirm – confirmation of Plasmodium falciparum G6PD inhibitors; recombinant PfGluPho, NADPH-diaphorase-resazurin fluorescence; shares compounds with PfGluPho inh; hit rate 34% among 2,400; AID 504753; inhibition, % at 20 µM;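 active = inhibition of at least 50% at 20 µM in any single replicate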;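 note: 0% = DMSO with substrate and 100% = DMSO lacking glucose-6-phosphate substrate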
Diaphorase 10uM – counter-screen for P. falciparum G6PD inhibitors: diaphorase inhibitors, oxidizers; diaphorase-coupled resazurin reduction, fluorescence, NADPH 10 uM; shares compounds with PfGluPho inh; hit rate 39% among 820; AID 504862; inhibition, % at 20 µM;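 active = average inhibition reaching 50% or more with the compound at 20 µM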;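 note: resorufin red fluorescence formed as diaphorase reduces resazurin using NADPH; 0% = DMSO with enzyme and 100% = DMSO without enzyme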
Diaphorase 30uM – counter-screen for P. falciparum G6PD inhibitors: diaphorase inhibitors, oxidizers. shares compounds with PfGluPho inh. Diaphorase/resazurin coupled assay, resorufin fluorescence, 30 uM NADPH. inhibition, % at 20 µM. hit rate 29% among 820;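 active = inhibition averaging 50% or more, tested at 20 µM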;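 note: 0% = DMSO with enzyme and 100% = DMSO wells lacking diaphorase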
* marks the source's active call; other numbers are inactive results; x = no result given.

SMILES	GC-B act	Neddylation inh	APOBEC3A inh	APOBEC3G inh	PfGluPho inh	GC-A act	PfG6PD confirm	others
S=c1[nH]c(-c2ccc(Cl)cc2)cs1	0.4	-19.4	-0.3	-1.9	62.4*	4.1	2.6
Nc1nonc1-n1nnc(C(=O)N/N=C/c2ccccc2Cl)c1CSc1ccccc1	-12.2	-2.5	-1.9	-11.1	7.6	-3.8	x
Cc1ccc(-c2cc(-c3ccccc3)c(C#N)c(N)n2)o1	9.5	38.4	-6.8	-2.5	82.6*	13.7	-6.2
OCCN1CCN(C(=S)c2ccc(Cl)cc2)CC1	2.1	5.0	-7.7	18.8	56.4	-0.3	x
N#Cc1ccc(S(=O)(=O)N2CCCc3nc(-c4ccccc4)ccc32)cc1	1.7	x	x	x	x	0.2	x
COC(=O)Cc1ccc2sc(-c3ccccc3)nc2c1	-4.9	-42.7	-0.8	-0.5	-1.7	10.1	x
COCCNC(=S)Nc1ccc(N2CCCCC2)cc1	9.9	-5.8	0.2	39.6	64.5*	5.3	13.9
Cc1cc(C)c(S(=O)(=O)c2cccc(Br)c2C)c(Cl)n1	-1.5	-2.9	x	x	69.0*	1.4	21.7
CCOC(=O)[C@]12CCCC3=C1N(CCC3)C(=O)[C@@H](CC(=O)NCCC(C)C)C2	3.4	x	x	x	x	1.5	x
Cc1nnc(SCc2nc3scc(-c4ccccc4)c3c(=O)[nH]2)s1	-6.9	-0.6	-6.8	-7.6	60.4*	-4.8	33.9
CCOc1ccc(-c2csc(N)c2C(=O)OC)cc1	1.6	0.4	-0.9	15.0	65.7*	0.2	10.0
CC(=O)c1ccc(NC(=S)Nc2cccc3cnccc23)cc1	-5.9	-16.5	-0.1	35.7	63.5*	-4.8	-5.5
Cc1ccn2cc(-c3cnoc3C)nc2c1	0.9	33.8	-1.7	-4.9	16.6	-2.1	x
c1nc(SSc2ncnc3nc[nH]c23)c2[nH]cnc2n1	1.8	-2.0	x	x	118.2*	4.8	107.6*	Diaphorase 10uM=-21.0;Diaphorase 30uM=-15.4
C[C@H](CO)N1C[C@H](C)[C@@H](CN(C)C(=O)Nc2ccc(C(F)(F)F)cc2)Oc2c(cccc2N(C)C)C1=O	2.1	12.5	-0.8	-2.3	82.0*	0.9	64.2*	Diaphorase 10uM=53.5*;Diaphorase 30uM=47.9
Cc1ccc(-c2c3c([nH]c(=S)c2C#N)CCCC3)o1	-1.8	-38.2	30.4	48.7	59.4*	1.5	34.4
CC1CCCCC12NC(=S)N(c1ccccc1)N2 (stereo unspecified)	1.5	4.4	-3.8	25.5	60.1*	8.2	-8.1
Cn1c(NCCN2CCCC2)nc2cc(-c3ccsc3)sc2c1=O	-4.8	-74.7	x	x	x	-2.8	x
Cc1ccc(C)c(-n2c(N)c(C(N)=O)sc2=S)c1	5.9	-25.7	1.4	0.0	4.3	1.2	x
Cc1ccc(/C=C/C(=O)NCCc2c[nH]c3ccccc23)o1	0.2	-15.4	3.4	-17.1	36.7	0.8	x
COC(=O)[C@]12C[C@H](CC(=O)NCc3ccc(C)o3)C(=O)N(Cc3ccccc3)C1=C[C@H](C(C)(C)C)O[C@@H]2C	-9.6	x	x	x	x	-9.2	x
O=C(NCCn1cc(SCc2ccc(F)cc2)c2ccccc21)c1ccccc1F	x	1.9	0.7	-1.6	76.5*	x	-13.1
COc1ccc([N+](=O)[O-])cc1/C=N/NC(=O)/C(=C\c1cccs1)NC(=O)c1ccccc1	x	-25.4	0.7	2.1	99.1*	x	82.3*	Diaphorase 10uM=85.5*;Diaphorase 30uM=69.7*

Bioassay records from PubChem.
